Pf growth 48h: inhibits P. falciparum growth in the first generation, 48 h; P. falciparum luciferase growth in erythrocytes, 48 h; Potency, µM (top dose mostly 28.7 µM), inactives show at the highest dose activity change, negative = inhibition, hits mostly inhibitors; 5.9% of 310,000 active; further: potency means the concentration at half of the fitted maximal effect; on the % scale 0 is the no-effect control and ±100 the full control effect
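Luminescence readout; reporter = integrated firefly luciferase in P. falciparum. RBC culture at 2% hematocrit, 0.1% parasitemia final, 37 C/5% CO2; decreased signal taken as growth inhibition.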
HCV inhibitor: blocks hepatitis C virus. Huh7.5.1 HCVcc-Cre infection, luciferase reporter, 44 h. 3.4% of 340,000 active. Potency, µM (doses to about 41.8 µM), for the others: at the highest dose activity change, negative = inhibition, most hits filed as inhibitors; further: potency means the concentration at half of the fitted maximal effect; on the % scale 0 is the no-effect control and ±100 the full control effect
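Infectious HCV cell culture screen: compound-treated cells (1,000/well, pre-plated 4 h) are infected with HCVcc-Cre at roughly 0.5 moi and grown 44 h. Infection is quantified by luciferase signal after 15 min substrate incubation at room temperature.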
Pf growth 96h: inhibits malaria parasite growth, 96 h; Potency, µM (top dose mostly 28.7 µM), inactives show top-dose activity change, negative = inhibition, most hits filed as inhibitors; P. falciparum luciferase reporter growth, 96 h; 6.9% of 320,000 active; further: potency means the concentration at half of the fitted maximal effect; on the % scale 0 is the no-effect control and ±100 the full control effect
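Plates of compound plus infected erythrocytes (2% hematocrit, 0.05% parasitemia final) incubate 96 hours, 37 C, 5% CO2. Detection reagent added; reduced luminescence from the parasites' luciferase reporter flags inhibition.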
Sm TGR block: blocks Schistosoma mansoni thioredoxin glutathione reductase; Q962Y6; purified TGR, DTNB reduction, TNB absorbance 405 nm; Potency, µM (titrated, usually from 114 µM), for inactives: top-dose activity change, negative = inhibition, actives largely listed as inhibitors; 3% of 360,000 active; AID 485364; further: potency means the concentration at half of the fitted maximal effect; on the % scale 0 is the no-effect control and ±100 the full control effect; nearly all actives have a fitted effect of over 60% in size
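Kinetic colorimetric format: TGR-catalysed, NADPH-driven DTNB reduction monitored via TNB absorbance. Enzyme dispensed at 20 nM; compound exposure 15 min at room temperature before reaction start.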
HCMV antiviral: inhibitors of human cytomegalovirus. HFF cells, HCMV-luciferase reporter, 72 h; hits give low values. activity change, negative = inhibition, % at 57.5 µM. 4.5% of 410,000 active. AID 1259415; in the data active means activity change below about -60%; inconclusive means no clear call, values can overlap the other calls; inactive means above about -39%; further: on the % scale 0 is the no-effect control and ±100 the full control effect
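Two compound doses tested in HFFs infected with HCMV-luciferase, MOI 1 PFU/cell, 72 h at 37C. Lysate luminescence read with OneGlo; data normalized against buffer-only and 10uM Salinomycin inhibitor controls.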
SARS PLP yeast: inhibitors of SARS-CoV papain-like protease in yeast. 0.19% of 330,000 active. Potency, µM (highest dose often 32.9 µM), for inactives: at the top dose activity, positive = growth rescue, hits mostly activators. S. cerevisiae expressing SARS-CoV PLpro, growth rescue; calls by dose curve; further: potency means the concentration at half of the fitted maximal effect; 0% is about no effect; nearly all actives have a fitted effect of over 55% in size
Starred values were filed as active, the others as inactive; ? = inconclusive; / = not tested or not shown; [ ] = dose if it differs, or a comment. A selection: hits, their analogues and other compounds. The true share with any hit is near 15%. Unless noted, the call rests on the fitted dose curve; in most records, active means well fitted curve in the direction sought with a large enough effect; inconclusive means small, poorly fitted or top-dose-only effect, or another doubt; inactive means no such curve, though single readings can be large; an effect the other way counts as inactive or inconclusive.

SMILES	Pf growth 48h	HCV inhibitor	Pf growth 96h	Sm TGR block	HCMV antiviral	SARS PLP yeast
COCCN1Cc2cc3cc(C)ccc3nc2SC1=Nc1cccc(OC)c1	14.7µM*	-21.9%	0.7%	?	5.4	-1.9%
CCOC(=O)COc1cc(Br)c(C2NC(=O)NC(C)=C2C(C)=O)cc1OCC (stereo unspecified)	/	/	9.28µM*	-13.3%	-16.1	-0.5%[6.58 µM]
O=C(CN1CCC(NC(=O)c2ccco2)CC1)Nc1cccc2ccccc12	?	2.6%	10.4µM*	-18.7%	1.9	6.3%
CCC(=O)N1CCC1(C)C(=O)Nc1ccc(C)c(C)c1 (stereo unspecified)	/	/	/	/	33.7	/
Cc1ccc(S(=O)(=O)Nc2ccc(C(=O)N3CCCC3)cc2)c(C)c1NS(C)(=O)=O	-2.4%	10.2%	-2.1%	1.8%	-32.8	-2.6%
CC(=O)Nc1ccc2nc(SCCOc3ccccc3Cl)sc2c1	/	/	/	-1.6%	-80.4*	/
O=C(CN1CCC(NC(=O)c2ccco2)CC1)Nc1ccccc1[N+](=O)[O-]	?	/	?	-29.2%	/	0.0%
NS(=O)(=O)c1ccc(NC(=S)NC(=O)c2ccc(Br)o2)cc1	22.6%	-16.4%	35.3%	-6.4%	-28.3	0.7%
C=CCn1c(C(C)C)nc2ccccc21	-4.1%	-5.6%	11.0%	-0.4%	-33.0	2.4%
Cc1ccc(C2c3[nH]c4ccccc4c3CCN2C(=O)CCc2ccccc2)cc1 (stereo unspecified)	/	/	/	0.4%	-86.0*	/
CN(C)CCN(C(=O)C1=COCCO1)c1nc2ccc(F)cc2s1	/	2.3%	/	/	20.7	/
COc1ccccc1C(=O)N1CCC(c2noc(-c3ccc(S(=O)(=O)N4CCCC4)cc3)n2)CC1	/	/	/	6.2%	-84.2*	/
CCOC(=O)N1CCN(C(=O)c2cccc(N3C(=O)NC4CC3(C)Oc3ccccc34)c2)CC1 (stereo unspecified)	-15.4%	18.9%	1.85µM*	-7.4%	-21.4	-3.1%
COc1cccc(-c2nnc(SCC(=O)Nc3ccc4c(c3)OCCO4)n2Cc2ccco2)c1	?	-18.3%	?	-24.8%	-30.8	-4.3%
O=C(NCCN1CCCCC1)c1cc(Cl)ccc1Cl	0.0%	-4.5%	4.65µM*	-20.4%	14.6	0.7%
CC(=O)C1=C(C)NC(SCc2ccc(C#N)cc2)=C(C#N)C1c1ccco1 (stereo unspecified)	-1.8%	?	0.0%	-20.7%	-25.8	2.3%
Cc1cc(NC(=O)CSc2nc3ccccc3c(=O)n2CCCC(=O)NCc2ccccc2)n[nH]1	?	-6.3%	33.2%	14.3%	?	4.3%
COc1ccc(CN2C(=O)C(CC(C)C)Nc3ncnc(N4CCN(c5ccccc5)CC4)c32)cc1 (stereo unspecified)	2.62µM*	?	11.7µM*	?	5.2	1.5%
Cc1nnc(NC(=O)CCC(=O)N2CCN(CCOc3cccc4ccccc34)CC2)s1	?	?	?	2.4%	46.5	1.9%
CCC(C)[C@H]1CN=C(N)N1CCCc1cc(OC)c(OC)c(OC)c1 (stereo partly specified)	10.4µM*	9.4%	13.1µM*	7.1%	-24.9	-1.9%
O=C(Nc1ccc(S(=O)(=O)N2CCOCC2)cc1)C1CCN(S(=O)(=O)c2ccccc2)CC1	?	?	2.94µM*	5.4%	2.1	-4.1%
O=C(/C=C/c1ccc([N+](=O)[O-])s1)N1CCCC1	13.1µM*	?	10.4µM*	28.2µM*	-31.4	-7.5%
CCN(CC)S(=O)(=O)c1cc(NC(=O)CNc2cccc(S(=O)(=O)N3CCCC3)c2)ccc1C	11.7µM*	0.562µM*	?	2.9%	/	2.5%
Cc1cc2oc(=O)cc(CSc3nc(N)cc(N)n3)c2cc1C(C)C	/	-19.7%	?	1.2%	17.4	1.5%
COc1ccc(CCNC(=O)C2(C)CCC(=O)N2Cc2ccc(C)cc2)cc1OC (stereo unspecified)	-9.4%	-6.0%	?	6.8%	-4.8	1.9%
Cc1nn(Cc2ccccc2Cl)c(Cl)c1C(=O)NCCc1ccccc1	168.6%	?	126.4%	-9.7%	-6.2	7.1%
O=S(=O)(Nc1cccnc1)c1ccc(C2CCCCC2)cc1	/	-14.1%	28.8%	-7.0%	-65.7*	-7.3%
Cc1ccccc1NC(=S)Nc1ccc(Br)cc1	14.2%	34.0%	?	-22.4%	-20.2	-57.0%
